# Data: article PMC7862700, “An all-to-all approach to the identification of sequence-specific readers for epigenetic DNA modifications on cytosine”
# Columns and labels:
# Test in all cases: DAPPL (digital affinity profiling via proximity ligation, sequencing); 10 mM Tris-HCl pH 7.5, 50 mM NaCl, 1 mM DTT, 4% glycerol, room temperature, 30 min; GST-TFs on glutathione beads, 16-mer random dsDNA library, 0.1% formaldehyde crosslink after washing; high values mean tight binding
# FLI1 = molecular target: T1, FLI1 (Homo sapiens, UniProt Q01543 1-452); settings: protein: recombinant; tags: N-terminal GST; dsDNA, one strand shown
# T1 sequence: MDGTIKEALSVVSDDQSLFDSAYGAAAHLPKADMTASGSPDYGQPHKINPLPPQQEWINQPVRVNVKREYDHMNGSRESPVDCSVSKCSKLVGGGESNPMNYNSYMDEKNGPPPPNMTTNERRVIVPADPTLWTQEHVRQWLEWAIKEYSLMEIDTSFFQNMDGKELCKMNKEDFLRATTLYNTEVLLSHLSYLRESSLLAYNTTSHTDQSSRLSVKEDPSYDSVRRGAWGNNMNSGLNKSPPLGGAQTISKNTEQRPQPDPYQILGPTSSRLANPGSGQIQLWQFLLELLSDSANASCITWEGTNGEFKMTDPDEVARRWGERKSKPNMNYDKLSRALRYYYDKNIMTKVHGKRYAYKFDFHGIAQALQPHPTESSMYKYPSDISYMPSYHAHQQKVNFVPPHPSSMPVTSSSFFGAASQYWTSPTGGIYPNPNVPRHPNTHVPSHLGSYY
# How it was run: (§1)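 GST fusions of human transcription factors were expressed in yeast and captured with glutathione beads. Once given DNA barcodes and pooled alongside a tag-only sample, they were incubated for 30 min at room temperature with 200 nmole of a random double-stranded 16-mer DNA library in Tris/NaCl/DTT/glycerol buffer, then washed, crosslinked (0.1% formaldehyde), proximity-ligated, PCR-amplified and sequenced on an Illumina NextSeq500. The binding signal of each hexamer is its read frequency for a factor divided by its frequency for the tag-only sample.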
# ELK1 = molecular target: T2, ELK1 (Homo sapiens, UniProt P19419 1-428); settings: protein: recombinant; tags: N-terminal GST; dsDNA, one strand shown
# T2 sequence: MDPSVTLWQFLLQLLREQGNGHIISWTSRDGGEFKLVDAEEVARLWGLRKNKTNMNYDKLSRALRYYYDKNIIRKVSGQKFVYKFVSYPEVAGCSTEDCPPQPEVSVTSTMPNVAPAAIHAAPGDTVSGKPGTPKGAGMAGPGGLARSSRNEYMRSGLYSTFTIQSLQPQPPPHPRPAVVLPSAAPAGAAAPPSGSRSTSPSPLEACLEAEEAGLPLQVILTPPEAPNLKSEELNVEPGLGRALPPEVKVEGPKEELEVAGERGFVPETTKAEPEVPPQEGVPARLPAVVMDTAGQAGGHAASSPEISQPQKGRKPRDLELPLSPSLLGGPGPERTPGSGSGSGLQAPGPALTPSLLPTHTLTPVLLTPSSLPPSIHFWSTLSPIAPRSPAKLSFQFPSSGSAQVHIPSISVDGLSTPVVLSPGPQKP
# How it was run: as §1
# GABPA = molecular target: T3, GABPA (Homo sapiens, UniProt Q06546 1-454); settings: protein: recombinant; tags: N-terminal GST; dsDNA, one strand shown
# T3 sequence: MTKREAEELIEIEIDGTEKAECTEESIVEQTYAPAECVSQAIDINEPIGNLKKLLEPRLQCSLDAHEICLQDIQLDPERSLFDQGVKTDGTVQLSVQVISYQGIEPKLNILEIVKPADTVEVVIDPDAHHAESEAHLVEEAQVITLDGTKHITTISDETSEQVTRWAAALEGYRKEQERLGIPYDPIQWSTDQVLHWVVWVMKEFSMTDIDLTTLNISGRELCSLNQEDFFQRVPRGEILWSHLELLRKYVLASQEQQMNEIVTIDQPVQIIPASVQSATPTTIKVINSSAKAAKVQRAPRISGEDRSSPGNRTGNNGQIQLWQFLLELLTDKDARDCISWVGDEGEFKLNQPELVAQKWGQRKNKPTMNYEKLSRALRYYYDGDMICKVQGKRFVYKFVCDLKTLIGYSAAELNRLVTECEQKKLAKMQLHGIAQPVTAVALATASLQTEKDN
# How it was run: as §1
# ERG = molecular target: T4, ERG (Homo sapiens, UniProt P11308 1-479); settings: protein: recombinant; tags: N-terminal GST; dsDNA, one strand shown
# T4 sequence: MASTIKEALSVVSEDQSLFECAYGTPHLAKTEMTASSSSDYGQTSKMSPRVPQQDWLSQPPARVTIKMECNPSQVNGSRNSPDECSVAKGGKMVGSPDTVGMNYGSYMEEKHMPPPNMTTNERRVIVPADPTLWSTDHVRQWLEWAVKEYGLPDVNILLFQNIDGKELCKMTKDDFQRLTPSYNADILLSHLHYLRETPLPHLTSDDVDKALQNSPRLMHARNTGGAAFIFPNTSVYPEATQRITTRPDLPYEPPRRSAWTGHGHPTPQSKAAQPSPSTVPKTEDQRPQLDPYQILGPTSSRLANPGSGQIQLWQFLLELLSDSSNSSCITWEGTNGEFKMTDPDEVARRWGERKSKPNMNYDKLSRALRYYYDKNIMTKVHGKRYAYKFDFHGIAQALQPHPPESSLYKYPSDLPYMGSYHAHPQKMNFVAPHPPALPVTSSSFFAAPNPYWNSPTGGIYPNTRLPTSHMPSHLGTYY
# How it was run: as §1
# ELF1 = ELF1 (Homo sapiens, UniProt P32519 1-619); settings: protein: recombinant; tags: N-terminal GST; dsDNA, one strand shown
# Chain of ELF1 (P32519 whole entry): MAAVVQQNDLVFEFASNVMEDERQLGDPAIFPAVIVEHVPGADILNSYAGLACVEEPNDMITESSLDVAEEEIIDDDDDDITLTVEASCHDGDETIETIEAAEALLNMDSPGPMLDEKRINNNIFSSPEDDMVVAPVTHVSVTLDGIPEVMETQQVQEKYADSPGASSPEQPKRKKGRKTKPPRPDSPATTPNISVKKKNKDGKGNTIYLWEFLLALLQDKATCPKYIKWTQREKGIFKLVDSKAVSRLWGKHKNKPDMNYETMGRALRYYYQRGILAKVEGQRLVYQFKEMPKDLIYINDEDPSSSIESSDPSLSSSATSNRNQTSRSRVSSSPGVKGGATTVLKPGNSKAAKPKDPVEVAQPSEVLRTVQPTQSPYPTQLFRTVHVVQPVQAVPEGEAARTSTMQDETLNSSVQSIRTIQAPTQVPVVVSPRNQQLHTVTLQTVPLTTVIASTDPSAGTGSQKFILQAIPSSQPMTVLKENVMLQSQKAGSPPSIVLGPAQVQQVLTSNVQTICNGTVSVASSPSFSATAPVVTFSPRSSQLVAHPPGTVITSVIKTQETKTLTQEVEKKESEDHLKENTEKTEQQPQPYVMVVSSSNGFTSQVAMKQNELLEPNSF
# How it was run: as §1
# EHF = molecular target: T5, EHF (Homo sapiens, UniProt Q9NZC4 1-300); settings: protein: recombinant; tags: N-terminal GST; dsDNA, one strand shown
# T5 sequence: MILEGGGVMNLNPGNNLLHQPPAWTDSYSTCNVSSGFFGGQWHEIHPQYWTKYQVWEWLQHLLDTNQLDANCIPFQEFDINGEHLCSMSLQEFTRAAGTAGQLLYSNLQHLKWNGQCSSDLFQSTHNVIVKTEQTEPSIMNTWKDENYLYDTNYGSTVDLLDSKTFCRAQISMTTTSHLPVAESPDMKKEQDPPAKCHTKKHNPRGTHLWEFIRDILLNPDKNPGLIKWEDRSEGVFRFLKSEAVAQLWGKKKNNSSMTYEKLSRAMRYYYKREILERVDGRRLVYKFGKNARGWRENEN
# How it was run: as §1
# SPI1 = SPI1 (Homo sapiens, UniProt P17947 1-270); settings: protein: recombinant; tags: N-terminal GST; dsDNA, one strand shown
# How it was run: as §1
# SPIB = SPIB (Homo sapiens, UniProt Q01892 1-262); settings: protein: recombinant; tags: N-terminal GST; dsDNA, one strand shown
# Chain of SPIB (Q01892 whole entry): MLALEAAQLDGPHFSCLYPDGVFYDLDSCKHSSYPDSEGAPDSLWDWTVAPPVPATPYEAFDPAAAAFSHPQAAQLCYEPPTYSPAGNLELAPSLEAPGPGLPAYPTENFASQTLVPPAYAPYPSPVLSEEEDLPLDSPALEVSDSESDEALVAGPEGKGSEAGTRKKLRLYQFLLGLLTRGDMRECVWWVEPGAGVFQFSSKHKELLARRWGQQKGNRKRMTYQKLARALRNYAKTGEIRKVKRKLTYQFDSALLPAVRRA
# How it was run: as §1
# ELK3 = molecular target: T6, ELK3 (Homo sapiens, UniProt P41970 1-407); settings: protein: recombinant; tags: N-terminal GST; dsDNA, one strand shown
# T6 sequence: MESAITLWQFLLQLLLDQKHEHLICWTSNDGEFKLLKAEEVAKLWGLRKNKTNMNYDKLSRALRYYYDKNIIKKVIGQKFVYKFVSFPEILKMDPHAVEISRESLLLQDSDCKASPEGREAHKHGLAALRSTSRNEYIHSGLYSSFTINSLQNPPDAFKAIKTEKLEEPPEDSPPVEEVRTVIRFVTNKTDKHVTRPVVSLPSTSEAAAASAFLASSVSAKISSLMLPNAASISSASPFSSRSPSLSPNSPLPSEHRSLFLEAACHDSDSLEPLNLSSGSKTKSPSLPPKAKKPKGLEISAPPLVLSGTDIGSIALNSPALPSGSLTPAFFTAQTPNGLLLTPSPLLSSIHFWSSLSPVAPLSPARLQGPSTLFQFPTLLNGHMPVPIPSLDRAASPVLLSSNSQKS
# How it was run: as §1
# FEV = molecular target: T7, FEV (Homo sapiens, UniProt Q99581 1-238); settings: protein: recombinant; tags: N-terminal GST; dsDNA, one strand shown
# T7 sequence: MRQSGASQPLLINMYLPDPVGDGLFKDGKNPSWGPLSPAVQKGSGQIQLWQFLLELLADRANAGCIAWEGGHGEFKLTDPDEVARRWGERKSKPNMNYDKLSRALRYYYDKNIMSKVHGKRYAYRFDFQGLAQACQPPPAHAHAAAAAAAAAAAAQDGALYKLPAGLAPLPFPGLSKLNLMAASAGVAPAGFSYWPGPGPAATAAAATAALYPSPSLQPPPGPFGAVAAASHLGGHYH
# How it was run: as §1
# ETV5 = ETV5 (Homo sapiens, UniProt P41161 1-510); settings: protein: recombinant; tags: N-terminal GST; dsDNA, one strand shown
# Chain of ETV5 (P41161 whole entry): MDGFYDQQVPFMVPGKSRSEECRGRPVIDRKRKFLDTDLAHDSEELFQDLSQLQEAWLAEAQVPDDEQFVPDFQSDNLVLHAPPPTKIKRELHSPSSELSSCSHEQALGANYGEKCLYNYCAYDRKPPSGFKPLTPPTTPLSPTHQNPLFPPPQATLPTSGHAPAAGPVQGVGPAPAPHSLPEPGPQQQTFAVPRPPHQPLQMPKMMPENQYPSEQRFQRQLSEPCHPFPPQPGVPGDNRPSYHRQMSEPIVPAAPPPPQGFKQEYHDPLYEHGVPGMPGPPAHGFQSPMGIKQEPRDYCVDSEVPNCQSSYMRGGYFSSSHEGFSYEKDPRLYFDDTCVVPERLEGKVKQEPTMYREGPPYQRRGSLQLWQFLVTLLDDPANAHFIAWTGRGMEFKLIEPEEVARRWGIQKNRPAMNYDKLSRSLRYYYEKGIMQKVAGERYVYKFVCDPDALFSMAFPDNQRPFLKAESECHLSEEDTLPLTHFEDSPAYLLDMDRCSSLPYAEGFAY
# How it was run: as §1
# HSF1 = HSF1 (Homo sapiens, UniProt Q00613 1-529); settings: protein: recombinant; tags: N-terminal GST; chain copies: 3; dsDNA, one strand shown
# Chain of HSF1 (Q00613 whole entry): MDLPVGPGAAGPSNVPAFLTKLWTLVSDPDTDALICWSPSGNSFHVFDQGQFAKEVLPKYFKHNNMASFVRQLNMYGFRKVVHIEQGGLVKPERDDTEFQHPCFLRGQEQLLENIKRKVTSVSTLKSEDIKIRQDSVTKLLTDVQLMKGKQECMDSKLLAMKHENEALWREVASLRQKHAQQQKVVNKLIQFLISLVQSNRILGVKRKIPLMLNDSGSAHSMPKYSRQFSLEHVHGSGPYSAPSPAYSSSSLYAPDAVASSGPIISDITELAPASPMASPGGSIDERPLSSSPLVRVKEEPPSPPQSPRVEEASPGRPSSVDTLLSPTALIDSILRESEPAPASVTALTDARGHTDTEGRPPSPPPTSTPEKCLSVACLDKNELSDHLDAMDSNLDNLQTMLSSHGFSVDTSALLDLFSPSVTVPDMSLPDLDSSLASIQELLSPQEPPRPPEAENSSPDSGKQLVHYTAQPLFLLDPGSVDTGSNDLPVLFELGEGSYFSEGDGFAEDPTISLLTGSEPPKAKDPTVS
# How it was run: as §1
# SPIC = molecular target: T8, SPIC (Homo sapiens, UniProt Q8N5J4 1-248); settings: protein: recombinant; tags: N-terminal GST; dsDNA, one strand shown
# T8 sequence: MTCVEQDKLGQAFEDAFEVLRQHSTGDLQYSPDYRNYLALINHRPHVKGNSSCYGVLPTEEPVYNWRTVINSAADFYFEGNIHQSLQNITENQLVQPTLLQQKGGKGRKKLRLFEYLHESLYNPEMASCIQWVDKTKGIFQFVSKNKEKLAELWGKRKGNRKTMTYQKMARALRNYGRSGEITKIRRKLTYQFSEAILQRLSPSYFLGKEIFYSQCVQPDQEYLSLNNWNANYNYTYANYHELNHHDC
# How it was run: as §1
# ELF4 = ELF4 (Homo sapiens, UniProt Q99607 1-663); settings: protein: recombinant; tags: N-terminal GST; dsDNA, one strand shown
# Chain of ELF4 (Q99607 whole entry): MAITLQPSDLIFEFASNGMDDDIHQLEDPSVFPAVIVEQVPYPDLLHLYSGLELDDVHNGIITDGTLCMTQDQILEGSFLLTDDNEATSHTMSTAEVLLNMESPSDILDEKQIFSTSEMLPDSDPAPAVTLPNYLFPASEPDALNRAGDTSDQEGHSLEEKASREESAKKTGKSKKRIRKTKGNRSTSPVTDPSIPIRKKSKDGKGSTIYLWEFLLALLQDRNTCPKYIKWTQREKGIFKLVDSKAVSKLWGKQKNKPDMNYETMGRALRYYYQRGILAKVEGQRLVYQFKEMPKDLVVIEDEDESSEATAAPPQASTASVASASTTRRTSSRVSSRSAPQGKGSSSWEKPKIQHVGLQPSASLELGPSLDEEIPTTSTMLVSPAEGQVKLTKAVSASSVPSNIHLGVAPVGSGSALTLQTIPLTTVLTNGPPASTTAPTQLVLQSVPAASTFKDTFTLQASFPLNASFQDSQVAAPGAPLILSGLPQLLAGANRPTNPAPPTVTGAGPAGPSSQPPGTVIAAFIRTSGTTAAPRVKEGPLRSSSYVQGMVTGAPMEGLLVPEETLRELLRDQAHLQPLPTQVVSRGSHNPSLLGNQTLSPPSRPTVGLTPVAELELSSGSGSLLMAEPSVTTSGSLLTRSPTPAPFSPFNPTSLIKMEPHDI
# How it was run: as §1
# ELK4 = molecular target: T9, ELK4 (Homo sapiens, UniProt P28324-2 1-405); settings: protein: recombinant; tags: N-terminal GST; dsDNA, one strand shown
# T9 sequence: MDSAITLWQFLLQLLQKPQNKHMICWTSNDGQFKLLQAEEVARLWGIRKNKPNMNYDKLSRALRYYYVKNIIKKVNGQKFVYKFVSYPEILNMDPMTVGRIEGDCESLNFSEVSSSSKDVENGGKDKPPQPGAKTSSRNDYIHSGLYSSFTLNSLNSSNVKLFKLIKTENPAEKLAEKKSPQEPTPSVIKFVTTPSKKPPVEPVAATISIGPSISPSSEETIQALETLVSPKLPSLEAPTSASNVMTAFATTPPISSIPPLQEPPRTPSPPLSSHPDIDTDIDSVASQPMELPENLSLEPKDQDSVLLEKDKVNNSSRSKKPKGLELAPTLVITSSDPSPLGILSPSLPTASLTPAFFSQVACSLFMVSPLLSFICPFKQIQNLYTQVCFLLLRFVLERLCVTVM
# How it was run: as §1
# ETV2 = molecular target: T10, ETV2 (Homo sapiens, UniProt O00321 1-342); settings: protein: recombinant; tags: N-terminal GST; dsDNA, one strand shown
# T10 sequence: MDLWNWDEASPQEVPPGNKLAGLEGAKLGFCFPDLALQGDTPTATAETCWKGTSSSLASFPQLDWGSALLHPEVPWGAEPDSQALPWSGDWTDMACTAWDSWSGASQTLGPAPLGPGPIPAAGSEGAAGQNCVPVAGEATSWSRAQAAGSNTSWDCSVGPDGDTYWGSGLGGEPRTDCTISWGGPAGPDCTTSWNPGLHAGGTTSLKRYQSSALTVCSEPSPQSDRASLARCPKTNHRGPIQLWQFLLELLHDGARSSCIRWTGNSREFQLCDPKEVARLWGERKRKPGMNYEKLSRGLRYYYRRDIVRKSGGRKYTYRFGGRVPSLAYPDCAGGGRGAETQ
# How it was run: as §1
# ELF3 = molecular target: T11, ELF3 (Homo sapiens, UniProt P78545 1-371); settings: protein: recombinant; tags: N-terminal GST; dsDNA, one strand shown
# T11 sequence: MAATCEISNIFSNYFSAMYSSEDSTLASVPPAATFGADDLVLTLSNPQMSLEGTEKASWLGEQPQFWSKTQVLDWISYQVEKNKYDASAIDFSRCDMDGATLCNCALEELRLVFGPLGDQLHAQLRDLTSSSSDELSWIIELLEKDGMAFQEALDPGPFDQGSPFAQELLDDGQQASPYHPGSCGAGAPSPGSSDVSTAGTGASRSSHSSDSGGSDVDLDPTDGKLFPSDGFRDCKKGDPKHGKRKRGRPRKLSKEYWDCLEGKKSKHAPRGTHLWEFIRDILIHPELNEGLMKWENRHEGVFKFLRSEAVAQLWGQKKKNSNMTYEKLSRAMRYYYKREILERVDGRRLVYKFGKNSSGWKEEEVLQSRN
# How it was run: as §1
# CRX = CRX (Homo sapiens, UniProt O43186 1-299); settings: protein: recombinant; tags: N-terminal GST; dsDNA, one strand shown
# Chain of CRX (O43186 whole entry): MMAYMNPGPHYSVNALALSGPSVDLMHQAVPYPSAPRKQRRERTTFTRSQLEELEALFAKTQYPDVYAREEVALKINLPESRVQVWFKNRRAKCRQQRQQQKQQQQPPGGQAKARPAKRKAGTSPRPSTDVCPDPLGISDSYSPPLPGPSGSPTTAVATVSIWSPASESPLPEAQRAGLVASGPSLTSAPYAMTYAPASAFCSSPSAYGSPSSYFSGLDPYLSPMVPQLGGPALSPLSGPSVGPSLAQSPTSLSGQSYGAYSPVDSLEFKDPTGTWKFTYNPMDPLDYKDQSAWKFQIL
# How it was run: as §1
# ETV1 = ETV1 (Homo sapiens, UniProt P50549 1-477); settings: protein: recombinant; tags: N-terminal GST; dsDNA, one strand shown
# Chain of ETV1 (P50549 whole entry): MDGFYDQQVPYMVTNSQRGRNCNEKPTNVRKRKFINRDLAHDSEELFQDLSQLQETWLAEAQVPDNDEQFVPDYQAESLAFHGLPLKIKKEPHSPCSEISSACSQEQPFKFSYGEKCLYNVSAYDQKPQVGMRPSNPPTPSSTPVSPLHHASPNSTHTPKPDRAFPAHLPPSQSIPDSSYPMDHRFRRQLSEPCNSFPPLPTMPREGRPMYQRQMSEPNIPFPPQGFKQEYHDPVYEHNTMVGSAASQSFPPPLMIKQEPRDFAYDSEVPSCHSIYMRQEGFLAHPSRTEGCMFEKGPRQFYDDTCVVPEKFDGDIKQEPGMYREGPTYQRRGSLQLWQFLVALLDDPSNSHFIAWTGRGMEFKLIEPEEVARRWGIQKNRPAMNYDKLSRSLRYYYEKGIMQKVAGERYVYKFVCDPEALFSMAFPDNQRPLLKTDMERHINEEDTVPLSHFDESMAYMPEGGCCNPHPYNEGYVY
# How it was run: as §1
sequence,measurement,setting,value
ACGTTA,binding signal,FLI1,"1.11 fold enrichment (6-mer frequency, TF over GST control)"
same,binding signal,ELK1,"1.14 fold enrichment (6-mer frequency, TF over GST control)"
same,binding signal,GABPA,"1.11 fold enrichment (6-mer frequency, TF over GST control)"
same,binding signal,ERG,"1.21 fold enrichment (6-mer frequency, TF over GST control)"
same,binding signal,ELF1,"1.19 fold enrichment (6-mer frequency, TF over GST control)"
same,binding signal,EHF,"1.11 fold enrichment (6-mer frequency, TF over GST control)"
same,binding signal,SPI1,"1.19 fold enrichment (6-mer frequency, TF over GST control)"
same,binding signal,SPIB,"1.06 fold enrichment (6-mer frequency, TF over GST control)"
same,binding signal,ELK3,"1.3 fold enrichment (6-mer frequency, TF over GST control)"
same,binding signal,FEV,"1.13 fold enrichment (6-mer frequency, TF over GST control)"
same,binding signal,ETV5,"1.11 fold enrichment (6-mer frequency, TF over GST control)"
same,binding signal,HSF1,"1.04 fold enrichment (6-mer frequency, TF over GST control)"
same,binding signal,SPIC,"1.18 fold enrichment (6-mer frequency, TF over GST control)"
same,binding signal,ELF4,"1.11 fold enrichment (6-mer frequency, TF over GST control)"
same,binding signal,ELK4,"1.03 fold enrichment (6-mer frequency, TF over GST control)"
same,binding signal,ETV2,"1.28 fold enrichment (6-mer frequency, TF over GST control)"
same,binding signal,ELF3,"1.09 fold enrichment (6-mer frequency, TF over GST control)"
same,binding signal,CRX,"1.17 fold enrichment (6-mer frequency, TF over GST control)"
same,binding signal,ETV1,"1.05 fold enrichment (6-mer frequency, TF over GST control)"
